56 compounds from PubChem BioAssay AID770 (SRMLSC, 2007) can be followed below.

Molecules are shown by their SMILES. The campaign covered roughly 3,300 compounds. Fewer than 10 were called active.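 Rule for the calls: active = growth inhibition above 90% in viable cell count at a single dose; inactive = growth inhibition below 90%.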 These entries were drawn from the full list.

A short description of this assay: HT29 colon tumor cell growth inhibition, primary screen, imaging, high content imaging, 24 h, CellTiter-Glo (AID 770).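 For condensed nuclei: share of cells whose nuclear area falls below control median minus 1.5 SD.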 The settings on record: HT29 cell number by imaging, at 10 µM, stronger effect = higher value; for condensed nuclei: measured here: percent cells with condensed nuclei. On the technique in general: ATP-based viability assays read luminescence as a measure of living cells.

Where [1] appears, read: measured here: ATP CellTiter-Glo viability.

For the compound `CCOc1ccc(-n2c(SCc3ccc(C#N)cc3)nnc2-c2cccnc2)cc1`, the growth inhibition is 17.1% (inactive) and the condensed nuclei stood at 4.78%. Under setting [1], the growth inhibition was -9.28%.

On to `COc1cc(C)nc(N(C)S(=O)(=O)c2ccccc2Cl)n1`, for which the growth inhibition is 7.98% (inactive) and the condensed nuclei was 3.59%. In addition, the growth inhibition under setting [1] is -1.53%.

Regarding `O=C(NCCOCCOCCNC(=O)c1cccnc1)c1cccnc1`, the growth inhibition is -50.5% (inactive) and the condensed nuclei is 2.66%. Further, the growth inhibition under setting [1] came to -16.6%.

For `C=CCc1c(C)nc(SCCC)[nH]c1=O`, the growth inhibition was -39.5% (inactive) and the condensed nuclei was 4.83%. In addition, the growth inhibition under setting [1] was 9.14%.

For the compound `c1ccc(N2CCN(c3nc(-c4ccccn4)nc4ccccc34)CC2)cc1`, the growth inhibition was 4.92% (inactive) and the condensed nuclei turned out to be 11.6%. Moreover, the growth inhibition under setting [1] is -10.8%.

For `CC1(C)NC(=O)N(CC(O)COc2cc3ccccc3cc2C(=O)N2CCCCC2)C1=O` (stereo not drawn), the growth inhibition is 23.3% (inactive) and the condensed nuclei worked out at 4.21%. For the same compound, under setting [1], the growth inhibition was -6.38%.

As for `CCCOc1ccc(C2NC(=O)NC2=O)cc1` (stereo not drawn), the growth inhibition is 10.6% (inactive) and the condensed nuclei was found to be 16%. In addition, the growth inhibition under setting [1] turned out to be -11.9%.

As for `CCn1c(-c2ccco2)n[nH]c1=S`, the growth inhibition was 2.65% (inactive) and the condensed nuclei stood at 3.02%. For the same compound, the growth inhibition under setting [1] is -3.63%.

For `CC(C)CC(C(=O)O)C(C)CC(=O)Nc1ccn(-c2ccccc2)n1` (stereo not drawn), the growth inhibition was 23.8% (inactive) and the condensed nuclei is 6.12%. Further, the growth inhibition under setting [1] worked out at -0.54%.

Turning to `Cc1ccc(CNc2oc(COc3ccccc3Cl)nc2C#N)cc1`, the growth inhibition is -7.99% (inactive) and the condensed nuclei was 4.34%. Besides, the growth inhibition under setting [1] is -1.41%.

As for `CC(NC(=O)CSc1nnc(COc2ccccc2)o1)c1ccccc1` (stereo not drawn), the growth inhibition is 2.08% (inactive) and the condensed nuclei amounted to 4.42%. The growth inhibition under setting [1] was -10.8%.

Consider `COc1ccc(/C(O)=C2/C(=O)C(=O)N(c3ncccn3)C2c2ccc(OC)c(OC)c2)cc1` (stereo not drawn), for which the growth inhibition is 59.3% (inactive) and the condensed nuclei worked out at 4.07%. The growth inhibition under setting [1] is 10.6%.

Turning to `CCOC(=O)NC(Nc1cc(C)on1)(C(F)(F)F)C(F)(F)F`, the growth inhibition was -33.3% (inactive) and the condensed nuclei was determined as 4.42%. The growth inhibition under setting [1] is -14.8%.

For the compound `O=c1[nH]cnc2cc(-c3ccccc3)sc12`, the growth inhibition was 7.95% (inactive) and the condensed nuclei worked out at 2.77%. The growth inhibition under setting [1] is 3.25%.

With `COc1ccc(C(=O)OC(C)CN2CCN(C)CC2)cc1OC` (stereo not drawn), the growth inhibition is 28.2% (inactive) and the condensed nuclei was 5.84%. Besides, under setting [1], the growth inhibition is 1.58%.

With `CCOP(=O)(c1ccccc1)C1(C#N)CCCC1` (stereo not drawn), the growth inhibition is -30.7% (inactive) and the condensed nuclei came out at 4.43%. Besides, the growth inhibition under setting [1] is -12.2%.

For `O=C1C(=O)N(CCCn2ccnc2)C(c2ccccn2)/C1=C(/O)c1ccccc1` (stereo not drawn), the growth inhibition is 20.5% (inactive) and the condensed nuclei was 3.21%. The growth inhibition under setting [1] was -11.5%.

For `COc1ccc(-c2onc(C)c2-c2ccccc2)c(O)c1`, the growth inhibition is 25.2% (inactive) and the condensed nuclei was 4.31%. Moreover, under setting [1], the growth inhibition is -2.05%.

On to `O=C1CC(C(=O)O)c2ccccc2N1` (stereo not drawn), for which the growth inhibition is 10.3% (inactive) and the condensed nuclei worked out at 2.67%. Besides, the growth inhibition under setting [1] came out at 0.11%.

In the case of `CSC1=C(C#N)C(c2ccc(C)s2)CC(=O)N1` (stereo not drawn), the growth inhibition was 22.7% (inactive) and the condensed nuclei came out at 3.3%. Further, the growth inhibition under setting [1] was 4.49%.

Consider `COc1ccc(S(=O)(=O)N2CCC(N3CCCCC3)CC2)cc1`, for which the growth inhibition is -21.4% (inactive) and the condensed nuclei is 2.89%. The growth inhibition under setting [1] is 3.08%.

As to `c1ccc2c(c1)NC(c1ccncc1)n1c-2nc2ccccc21` (stereo not drawn), the growth inhibition is 16.4% (inactive) and the condensed nuclei turned out to be 3.13%. Moreover, under setting [1], the growth inhibition was -9.59%.

Regarding `O=C(NCCN1CCCCC1)c1ccc(=O)oc1`, the growth inhibition was -6.93% (inactive) and the condensed nuclei is 2.43%. For the same compound, the growth inhibition under setting [1] was -12.9%.

As to `COc1cc(C2C(C(=O)c3ccc(C)o3)=C(O)C(=O)N2c2cc(C)on2)cc(OC)c1OC` (stereo not drawn), the growth inhibition is -22% (inactive) and the condensed nuclei was found to be 3.21%. Moreover, under setting [1], the growth inhibition was -13.1%.

With `CN1C2C=C3C(C#N)=C(N)C(C#N)(C#N)[C@@H](c4cccs4)C3C1CC2` (stereo partly drawn), the growth inhibition is -11.2% (inactive) and the condensed nuclei is 3.15%. In addition, the growth inhibition under setting [1] stood at -11.8%.

`COCCOC(=O)C1=C(C)OC(N)=C(C#N)C1c1ccco1` (stereo not drawn): the growth inhibition is 13.2% (inactive) and the condensed nuclei was found to be 3.33%. In addition, the growth inhibition under setting [1] came out at 1.7%.

With `CC(C)Sc1nc(N2CCCC2)c2c(c1C#N)CC(C)(C)OC2`, the growth inhibition was -32.3% (inactive) and the condensed nuclei is 2.77%. Moreover, the growth inhibition under setting [1] amounted to -22.9%.

In the case of `CCOc1ccc(/C(O)=C2/C(=O)C(=O)N(CCN(CC)CC)C2c2ccco2)cc1` (stereo not drawn), the growth inhibition is -44.4% (inactive) and the condensed nuclei turned out to be 3.46%. Besides, the growth inhibition under setting [1] is -11.1%.

Turning to `CC1(C)Cc2c(C#N)c(OCC(=O)c3ccc(Cl)cc3)nc(-c3ccoc3)c2CO1`, the growth inhibition was 18.7% (inactive) and the condensed nuclei worked out at 4.85%. Besides, under setting [1], the growth inhibition is 21.9%.

Regarding `N#CCSc1nc2c(cc1C#N)CCCCCC2`, the growth inhibition is 27.6% (inactive) and the condensed nuclei is 3.85%. For the same compound, the growth inhibition under setting [1] was 16.5%.

For the compound `CCOC(=O)C1CCCN(c2nc3ccccc3nc2C(C#N)C(=O)OCCOC)C1` (stereo not drawn), the growth inhibition was 49.2% (inactive) and the condensed nuclei was 9.83%. The growth inhibition under setting [1] was determined as 70%.

Take `Cc1ccc(N2CN=c3s/c(=C\c4cccnc4)c(=O)n3C2)cc1`: the growth inhibition is 8.42% (inactive) and the condensed nuclei amounted to 1.92%. The growth inhibition under setting [1] is 6.47%.

Regarding `CCN(CC)c1ccc2cc(-c3nnc(-c4ccncc4)o3)c(=O)oc2c1`, the growth inhibition is 100% (active) and the condensed nuclei was 2.72%. Moreover, under setting [1], the growth inhibition was -9.78%.

In the case of `O=C(O)c1c[nH]c2ccc(S(=O)(=O)N3CCOCC3)cc12`, the growth inhibition was -36.6% (inactive) and the condensed nuclei amounted to 1.85%. For the same compound, the growth inhibition under setting [1] worked out at -2.36%.

`COc1ccc(C2NC(=O)NC(O)(C(F)(F)F)C2C(=O)c2ccc(F)cc2)cc1` (stereo not drawn): the growth inhibition is -33.6% (inactive) and the condensed nuclei is 2.45%. Further, the growth inhibition under setting [1] was found to be 0.76%.

On to `Cc1ccc(-c2nnc(OCCN3CCOCC3)c3ccccc23)cc1`, for which the growth inhibition was 30.1% (inactive) and the condensed nuclei was determined as 3.64%. Further, the growth inhibition under setting [1] was 10.1%.

Consider `CCN(CC)C(=O)COn1c(SCC(=O)N(CC)CC)nc2ccccc2c1=O`, for which the growth inhibition is 28.8% (inactive) and the condensed nuclei amounted to 5.68%. Moreover, under setting [1], the growth inhibition was -9.22%.

Regarding `CC(C)CSc1nc(N2CCOCC2)c2c(c1C#N)CC(C)(C)SC2`, the growth inhibition was -12.2% (inactive) and the condensed nuclei was determined as 2.93%. Also, under setting [1], the growth inhibition is 13.9%.

For the compound `COc1cccc(C2/C(=C(\O)c3ccc4c(c3)OCCO4)C(=O)C(=O)N2CCN(C)C)c1` (stereo not drawn), the growth inhibition was 2.52% (inactive) and the condensed nuclei was found to be 1.83%. In addition, under setting [1], the growth inhibition is -0.26%.

As for `OCCN1CCN(CCCN2c3ccccc3Sc3ccc(C(F)(F)F)cc32)CC1`, the growth inhibition is 89% (inactive) and the condensed nuclei amounted to 12.9%. Also, under setting [1], the growth inhibition was 59.7%.

In the case of `Cc1cc(Cn2ccnc2)c(C)cc1Cn1ccnc1`, the growth inhibition is 13.6% (inactive) and the condensed nuclei is 3.14%. Also, under setting [1], the growth inhibition is 11.6%.

Take `CN1CCc2c(n(CC(O)CN3C(=O)c4ccccc4S3(=O)=O)c3ccccc23)C1=O` (stereo not drawn): the growth inhibition was 3.96% (inactive) and the condensed nuclei was 8.09%. Also, under setting [1], the growth inhibition was determined as -10.2%.

`CCCCCCc1cc2cc(-c3nnc(-c4ccccc4O)o3)c(=O)oc2cc1O`: the growth inhibition was 47% (inactive) and the condensed nuclei was 6.21%. The growth inhibition under setting [1] was 17.7%.

Take `COC(=O)CSc1nc(C)c(C(C)=O)cc1C#N`: the growth inhibition is 14.2% (inactive) and the condensed nuclei worked out at 4.87%. The growth inhibition under setting [1] was -9.13%.

As to `FC(F)(F)c1cccc(N2CCc3cn[nH]c32)c1`, the growth inhibition is 21.1% (inactive) and the condensed nuclei is 4.2%. In addition, the growth inhibition under setting [1] stood at -4.43%.

As to `O=C1OC(Nc2ccc(Br)cn2)c2ccccc21` (stereo not drawn), the growth inhibition is -21.1% (inactive) and the condensed nuclei is 3.37%. The growth inhibition under setting [1] was 2.61%.

For the compound `CCOC(=O)NC(O)C(=O)c1cccs1` (stereo not drawn), the growth inhibition is -55.2% (inactive) and the condensed nuclei stood at 1.51%. The growth inhibition under setting [1] is -7.3%.

As to `CCCOc1ccc(Cc2nn[nH]n2)cc1`, the growth inhibition is 36.3% (inactive) and the condensed nuclei is 4.59%. Also, under setting [1], the growth inhibition is 4.03%.

For `CC1(C)Cc2c(c(-c3ccccc3Cl)[nH]c(=O)c2C#N)CO1`, the growth inhibition was -42.2% (inactive) and the condensed nuclei stood at 1.85%. Further, the growth inhibition under setting [1] is -17.5%.

Consider `Cc1ccc(Oc2nc3c(c(=O)n(Cc4ccccc4F)c(=O)n3C)n2C)cc1`, for which the growth inhibition is 1.1% (inactive) and the condensed nuclei came to 1.09%. In addition, under setting [1], the growth inhibition was 5.27%.

For `CC(C)c1cc(NCCCN2CCOCC2)n2c(nc3ccccc32)c1C#N`, the growth inhibition was -4.17% (inactive) and the condensed nuclei is 5.23%. The growth inhibition under setting [1] was found to be -7.5%.

Turning to `Cc1c(/C(O)=C2\C(=O)C(=O)N(CCN(C)C)C2c2cccnc2)cnn1-c1ccccc1` (stereo not drawn), the growth inhibition was 65.4% (inactive) and the condensed nuclei came out at 7.5%. For the same compound, the growth inhibition under setting [1] came out at 24.8%.

For the compound `O=C1NCC(COCC2CC=CCC2)O1` (stereo not drawn), the growth inhibition was 12.9% (inactive) and the condensed nuclei amounted to 2.4%. The growth inhibition under setting [1] came out at -2.87%.

For the compound `C1CCC(C(CC2CCCCN2)C2CCCCC2)CC1` (stereo not drawn), the growth inhibition is 99.3% (active) and the condensed nuclei amounted to 30.1%. Further, the growth inhibition under setting [1] is 97.5%.

Regarding `Cn1c(=O)c2c3c(sc2n2c(SCC(N)=O)nnc12)CC(C(C)(C)C)CC3` (stereo not drawn), the growth inhibition is -4.56% (inactive) and the condensed nuclei amounted to 3.87%. Further, the growth inhibition under setting [1] amounted to -15.8%.

With `CCCOc1ccc(/C(O)=C2/C(=O)C(=O)N(CCN(C)C)C2c2ccncc2)cc1` (stereo not drawn), the growth inhibition is -14% (inactive) and the condensed nuclei worked out at 5.23%. For the same compound, the growth inhibition under setting [1] turned out to be -1.78%.
